Where “and” joins values, the source holds several entries; their conditions need not be identical. Equal entries are not always repeated. Inconclusive results are not listed. Entries that show only a call come without a potency. Some compounds were tested as several samples or in several runs, with calls that do not always agree. Calls of active or inactive are those of the source. The call rests on the fitted dose curve; in most records, active means well fitted inhibition curve with a large enough effect in the repeat runs; inconclusive means weak or mixed curves; inactive means no such curve, though single readings can be large or run the other way.
These molecules were tested against Cytochrome P450 2C19 (Homo sapiens) (UniProt P33261) (assay: Cytochrome P450 Family 2 Subfamily C Member 19 (CYP2C19) small molecule antagonists: luciferase reporter qHTS assay (AID 1671197; further: nearly all actives have a fitted effect of over 65% in size)). Details: P450-Glo CYP2C19 enzyme, luciferin luminescence, 1 h; series mostly up to 115 µM.
Cytochrome P450 2C19 (Homo sapiens), sequence (P33261 whole entry, looked up): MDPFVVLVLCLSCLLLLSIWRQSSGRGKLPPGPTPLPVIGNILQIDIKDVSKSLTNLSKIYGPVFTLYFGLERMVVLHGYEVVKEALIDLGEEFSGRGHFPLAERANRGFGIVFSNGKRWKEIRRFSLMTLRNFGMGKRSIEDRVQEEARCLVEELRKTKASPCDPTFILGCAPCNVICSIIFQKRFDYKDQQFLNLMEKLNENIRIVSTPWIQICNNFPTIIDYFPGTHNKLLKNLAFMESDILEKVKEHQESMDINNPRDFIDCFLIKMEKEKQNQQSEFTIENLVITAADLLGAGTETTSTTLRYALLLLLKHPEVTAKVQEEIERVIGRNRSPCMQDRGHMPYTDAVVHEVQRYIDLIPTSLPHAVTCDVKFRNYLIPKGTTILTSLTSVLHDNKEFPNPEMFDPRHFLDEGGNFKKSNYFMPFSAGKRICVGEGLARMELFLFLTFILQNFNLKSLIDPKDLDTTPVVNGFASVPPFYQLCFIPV
Method in brief: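 First, compounds are pinned into enzyme-substrate mix and held 10 min at room temperature. Second, NADPH regeneration solution is added and plates incubate 1 h at 37C. Third, detection reagent is added and luminescence read after 20 min.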
For `O=c1[nH]c(=O)n([C@H]2CCCO2)cc1F`, the Potency was “inactive”. In the case of `C=CCNC(N)=S`, the Potency is reported as 69.4 µM (active) and inactive. For `c1ccc2c(c1)ccc1ccccc12`, the Potency was 77.5 µM (active) and 39.9 µM (active). For `CC(=O)OCC(=O)[C@@]12N=C(C)O[C@@H]1C[C@H]1[C@@H]3CCC4=CC(=O)C=C[C@]4(C)[C@H]3[C@@H](O)C[C@@]12C`, the Potency was “inactive”. `Cc1ccc2oc(=O)ccc2c1` was tested, and the Potency was “inactive and 35.6 µM (active)”. In the case of `CCC(O)OC(O)CC` (configuration not stated), the Potency is reported as “inactive”. With `O=C(O)c1ccc(C(=O)O)cc1` the Potency was “inactive”. With `CCCCCCCCCCCCc1ccccc1` the Potency was “inactive”. With `CCCCCC1=CCCC1=O` the Potency was 20.4 µM (active) and inactive. `CCCCC(CC)COC(=O)CCCCC(=O)OCC(CC)CCCC` (configuration not stated) was tested, and the Potency was 70.6 µM (active). `CCCCCC(N)=O` was tested, and the Potency was “inactive”. For `CC(=O)c1ccccc1`, the Potency was 41.4 µM (active) and inactive. With `CSCCC=O` the Potency was 75.8 µM (active) and 7.1 µM (active). `Cc1ccc(N(C)C)cc1` was tested, and the Potency was “inactive and 50.2 µM (active)”. With `CCCCCCCC(=O)OC` the Potency was “inactive”. With `CCc1cccc(C)c1N` the Potency was 68.8 µM (active) and 71 µM (active). `OCC(CO)(CBr)CBr` was tested, and the Potency was “inactive”. With `CN(C)CCCN` the Potency was “inactive”. With `O=S1(=O)CC=CC1` the Potency was “inactive”. `CC(C)(C)[C@@H](O)[C@@H](Cc1ccc(Cl)cc1)n1cncn1` was tested, and the Potency was 250 nM (active) and 159 nM (active). `C#CCN(C)Cc1ccccc1` was tested, and the Potency was “inactive”. With `C[Si](O[Si](C)(C)C)O[Si](C)(C)C` the Potency was “inactive”. For `Oc1cccc2ccccc12`, the Potency was 23 µM (active) and 39.9 µM (active). With `CCCCCC/C(C=O)=C\c1ccccc1` the Potency was 40.4 µM (active) and 20 µM (active). For `CCCCCCCCCCCCCCO`, the Potency was “inactive”. `Nc1cc([N+](=O)[O-])ccc1O` was tested, and the Potency was 39.9 µM (active) and inactive. `O=C(O)c1ccc2c(c1)C(=O)OC2=O` was tested, and the Potency was “inactive”. In the case of `O=C(Oc1ccccc1)c1ccccc1`, the Potency is reported as “inactive”. For `OC[C@H]1O[C@@](CO)(O[C@H]2O[C@H](CO)[C@@H](O)[C@H](O)[C@H]2O)[C@@H](O)[C@@H]1O`, the Potency was “inactive”. With `O=c1[nH]c(=O)n([C@H]2C[C@H](O)[C@@H](CO)O2)cc1Br` the Potency was “inactive”. In the case of `CC(=O)CC(=O)Nc1ccccc1C`, the Potency is reported as “inactive”. In the case of `Fc1ccc(Br)cc1`, the Potency is reported as 71.7 µM (active) and inactive. With `CC(c1cc2ccccc2s1)N(O)C(N)=O` (configuration not stated) the Potency was 31.7 µM (active). In the case of `C=CCOC(=O)c1ccccc1C(=O)OCC=C`, the Potency is reported as 1.56 µM (active) and 1.26 µM (active). In the case of `CC1CCC(C(C)C)C(O)C1` (configuration not stated), the Potency is reported as 70.3 µM (active) and inactive. In the case of `Cc1cccnc1`, the Potency is reported as “inactive”.

Each molecule was assayed against Cytochrome P450 2C9 (Homo sapiens) (UniProt P11712) (assay: Cytochrome P450 Family 2 Subfamily C Member 9 (CYP2C9) small molecule antagonists: luciferase reporter qHTS assay (AID 1671198; further: nearly all actives have a fitted effect of over 50% in size)). Details: P450-Glo CYP2C9 enzyme assay, luciferin luminescence; series mostly up to 115 µM.
Cytochrome P450 2C9 (Homo sapiens), sequence (P11712 whole entry, looked up): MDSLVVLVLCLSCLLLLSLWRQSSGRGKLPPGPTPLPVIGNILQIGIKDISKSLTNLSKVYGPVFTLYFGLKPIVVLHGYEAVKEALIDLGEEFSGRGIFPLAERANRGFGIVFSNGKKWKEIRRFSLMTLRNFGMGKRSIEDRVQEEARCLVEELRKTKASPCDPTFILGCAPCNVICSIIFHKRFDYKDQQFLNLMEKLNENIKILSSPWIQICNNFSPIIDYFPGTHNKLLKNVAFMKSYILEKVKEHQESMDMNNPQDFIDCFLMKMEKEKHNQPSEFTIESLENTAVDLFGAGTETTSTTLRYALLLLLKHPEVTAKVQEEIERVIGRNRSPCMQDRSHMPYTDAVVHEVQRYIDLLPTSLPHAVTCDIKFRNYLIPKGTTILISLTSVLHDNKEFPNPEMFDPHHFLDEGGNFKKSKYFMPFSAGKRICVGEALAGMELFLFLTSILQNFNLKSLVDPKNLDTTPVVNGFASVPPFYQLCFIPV
Method in brief: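 Enzyme-substrate mix preincubated with compound 10 min at room temperature; reaction started with NADPH regeneration solution, 1 h 37C. Luminescent luciferin product read after 20 min detection reagent.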
In the case of `C=CCNC(N)=S`, the Potency is reported as “inactive”. With `CC(=O)OCC(=O)[C@@]12N=C(C)O[C@@H]1C[C@H]1[C@@H]3CCC4=CC(=O)C=C[C@]4(C)[C@H]3[C@@H](O)C[C@@]12C` the Potency was “inactive”. With `Cc1ccc2oc(=O)ccc2c1` the Potency was “inactive”. With `CCC(O)OC(O)CC` (configuration not stated) the Potency was “inactive”. For `CCCCCCCCCCCCc1ccccc1`, the Potency was “inactive”. In the case of `CCCCC(CC)COC(=O)CCCCC(=O)OCC(CC)CCCC` (configuration not stated), the Potency is reported as 28.3 µM (active). With `CC(=O)c1ccccc1` the Potency was “inactive”. For `CSCCC=O`, the Potency was 35.6 µM (active). With `Cc1ccc(N(C)C)cc1` the Potency was “inactive”. For `CCCCCCCC(=O)OC`, the Potency was “inactive”. With `CCc1cccc(C)c1N` the Potency was “inactive”. For `CN(C)CCCN`, the Potency was “inactive”. For `CC(C)(C)[C@@H](O)[C@@H](Cc1ccc(Cl)cc1)n1cncn1`, the Potency was 11.2 µM (active) and 22.4 µM (active). In the case of `C[Si](O[Si](C)(C)C)O[Si](C)(C)C`, the Potency is reported as “inactive”. `Oc1cccc2ccccc12` was tested, and the Potency was 36.5 µM (active) and 35.6 µM (active). In the case of `Nc1cc([N+](=O)[O-])ccc1O`, the Potency is reported as 31.7 µM (active) and 39.7 µM (active). In the case of `O=C(Oc1ccccc1)c1ccccc1`, the Potency is reported as “inactive”. With `OC[C@H]1O[C@@](CO)(O[C@H]2O[C@H](CO)[C@@H](O)[C@H](O)[C@H]2O)[C@@H](O)[C@@H]1O` the Potency was “inactive”. For `O=c1[nH]c(=O)n([C@H]2C[C@H](O)[C@@H](CO)O2)cc1Br`, the Potency was “inactive”. In the case of `Fc1ccc(Br)cc1`, the Potency is reported as “inactive”. For `CC(c1cc2ccccc2s1)N(O)C(N)=O` (configuration not stated), the Potency was 71 µM (active). With `C=CCOC(=O)c1ccccc1C(=O)OCC=C` the Potency was 3.93 µM (active) and 5.64 µM (active).

Each molecule was assayed against Cytochrome P450 1A2 (Homo sapiens) (UniProt P05177) (assay: Cytochrome P450 Family 1 Subfamily A Member 2 (CYP1A2) small molecule antagonists: luciferase reporter qHTS assay (AID 1671199; further: nearly all actives have a fitted effect of over 50% in size)). Details: P450-Glo CYP1A2 enzyme, luciferin luminescence, 1 h; series mostly up to 115 µM.
Cytochrome P450 1A2 (Homo sapiens), sequence (P05177 whole entry, looked up): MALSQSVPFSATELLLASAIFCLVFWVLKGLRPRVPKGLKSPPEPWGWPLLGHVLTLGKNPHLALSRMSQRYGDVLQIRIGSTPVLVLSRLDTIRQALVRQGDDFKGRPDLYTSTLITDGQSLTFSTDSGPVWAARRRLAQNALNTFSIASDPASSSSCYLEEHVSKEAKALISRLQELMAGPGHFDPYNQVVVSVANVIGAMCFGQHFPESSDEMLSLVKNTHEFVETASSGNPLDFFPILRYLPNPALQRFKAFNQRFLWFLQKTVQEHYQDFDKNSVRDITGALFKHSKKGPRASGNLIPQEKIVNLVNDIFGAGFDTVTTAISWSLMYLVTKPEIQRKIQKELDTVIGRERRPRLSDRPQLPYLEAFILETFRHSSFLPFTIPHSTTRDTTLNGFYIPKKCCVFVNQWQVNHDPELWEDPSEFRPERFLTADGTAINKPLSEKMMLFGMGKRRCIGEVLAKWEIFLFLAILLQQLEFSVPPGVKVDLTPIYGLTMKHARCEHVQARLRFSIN
Method in brief: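 Compounds were incubated with CYP1A2 and a luminogenic proluciferin substrate for 10 min at room temperature before the reaction was started with NADPH regeneration solution. After 1 h, detection reagent was added and light output, proportional to CYP activity, was recorded.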
For `O=c1[nH]c(=O)n([C@H]2CCCO2)cc1F`, the Potency was “inactive”. In the case of `C=CCNC(N)=S`, the Potency is reported as “inactive”. For `c1ccc2c(c1)ccc1ccccc12`, the Potency was 6.16 µM (active) and 3.99 µM (active). For `CC(=O)OCC(=O)[C@@]12N=C(C)O[C@@H]1C[C@H]1[C@@H]3CCC4=CC(=O)C=C[C@]4(C)[C@H]3[C@@H](O)C[C@@]12C`, the Potency was “inactive and 17.4 µM (active)”. In the case of `Cc1ccc2oc(=O)ccc2c1`, the Potency is reported as 32.6 µM (active) and 31.7 µM (active). For `CCC(O)OC(O)CC` (configuration not stated), the Potency was “inactive”. For `CCCCCCCCCCCCc1ccccc1`, the Potency was “inactive”. With `CCCCCC1=CCCC1=O` the Potency was “inactive”. With `CCCCC(CC)COC(=O)CCCCC(=O)OCC(CC)CCCC` (configuration not stated) the Potency was “inactive and 35.6 µM (active)”. For `CCCCCC(N)=O`, the Potency was “inactive”. `CC(=O)c1ccccc1` was tested, and the Potency was 32.9 µM (active). `CSCCC=O` was tested, and the Potency was 19 µM (active) and 4.48 µM (active). `Cc1ccc(N(C)C)cc1` was tested, and the Potency was “inactive”. With `CCCCCCCC(=O)OC` the Potency was “inactive”. For `CCc1cccc(C)c1N`, the Potency was 39.9 µM (active). `OCC(CO)(CBr)CBr` was tested, and the Potency was 40.4 µM (active) and inactive. With `CC[C@H](C)C(=O)O[C@H]1C[C@@H](C)C=C2C=C[C@H](C)[C@H](CC[C@@H]3C[C@@H](O)CC(=O)O3)[C@H]21` the Potency was “inactive”. With `CN(C)CCCN` the Potency was “inactive”. For `O=S1(=O)CC=CC1`, the Potency was “inactive”. With `CC(C)(C)[C@@H](O)[C@@H](Cc1ccc(Cl)cc1)n1cncn1` the Potency was “inactive”. With `C[Si](O[Si](C)(C)C)O[Si](C)(C)C` the Potency was “inactive”. In the case of `CCCCCC/C(C=O)=C\c1ccccc1`, the Potency is reported as 22.7 µM (active) and 8.94 µM (active). `CCCCCCCCCCCCCCO` was tested, and the Potency was 22.4 µM (active). For `Nc1cc([N+](=O)[O-])ccc1O`, the Potency was 39.9 µM (active). With `O=C(O)c1cc(O)c(O)c(O)c1` the Potency was “inactive”. In the case of `O=C(O)c1ccc2c(c1)C(=O)OC2=O`, the Potency is reported as “inactive”. For `O=C(Oc1ccccc1)c1ccccc1`, the Potency was 31.7 µM (active). In the case of `OC[C@H]1O[C@@](CO)(O[C@H]2O[C@H](CO)[C@@H](O)[C@H](O)[C@H]2O)[C@@H](O)[C@@H]1O`, the Potency is reported as “inactive”. `O=c1[nH]c(=O)n([C@H]2C[C@H](O)[C@@H](CO)O2)cc1Br` was tested, and the Potency was 40.6 µM (active) and inactive. `CC(=O)CC(=O)Nc1ccccc1C` was tested, and the Potency was 39.9 µM (active). In the case of `Fc1ccc(Br)cc1`, the Potency is reported as 40.3 µM (active) and inactive. In the case of `CC(c1cc2ccccc2s1)N(O)C(N)=O` (configuration not stated), the Potency is reported as 8.94 µM (active) and 11.5 µM (active). In the case of `C=CCOC(=O)c1ccccc1C(=O)OCC=C`, the Potency is reported as 2.48 µM (active) and 3.56 µM (active). In the case of `Cc1cccnc1`, the Potency is reported as “inactive”.

Source: PubChem BioAssay (Tox21)
Potency means the concentration at half of the fitted maximal effect.
